Screening results deposited in PubChem BioAssay by Center for Chemical Genomics, University of Michigan.
Only some compounds are listed: those with a hit (about 0.86% of all), similar ones and a draw of the others.
HIV TAR-Tat = HIV-1 TAR-Tat binding disruption; HIV-1 TAR RNA, Tat peptide displacement FRET; stronger effect = higher value; z-score (no concentration beside the values); hit rate 0.6% among 100,000; AID 1259389; active = z-score of 3 or more in at least 2 runs
CDC25B CDK2 inh = human CDC25B-CDK2/CyclinA binding inhibition; P30305+P24941; HTRF CDC25B-CDK2/CyclinA binding, anti-His/anti-Flag; stronger effect = higher value; z-score (no concentration beside the values); hit rate 0.72% among 94,000; AID 1259370; in the data active = z-score above about 3.2
Large screens that a line does not name were inactive.

C=CC1=C(C(=O)O)N2C(=O)[C@@H](NC(=O)C(=NO)c3csc(N)n3)[C@H]2SC1	HIV TAR-Tat 33.1 (no result: CDC25B CDK2 inh)
COc1ccc(Br)cc1C1CC(=O)N2CN(c3ccc(F)cc3)CSC2=C1C#N (centres undefined)	CDC25B CDK2 inh 4.43
Cc1cccc(/C=C/c2nn3c(-c4cccnc4)nnc3s2)c1	none
Cc1ccc(CNc2ncnc3onc(-c4ccc(Cl)cc4)c23)cc1	none
O=C(NCCn1cnc2cc(C(=O)NC3CCCC3)ccc21)NCc1cccc(F)c1	none (no result: CDC25B CDK2 inh)
CCC(C)NC(=O)c1ccc2c(c1)N=C(C)c1cc(C)ccc1S2 (centres undefined)	HIV TAR-Tat 5.9
NC(=O)CSc1nc2ccccc2c(=O)[nH]1	none
CSc1cccc(NC(=O)C2CC3CSCN3C23C(=O)N(C)c2ccccc23)c1 (centres undefined)	none (no result: CDC25B CDK2 inh)
CC(C)n1cnc2cc(NCc3ccco3)ccc21	CDC25B CDK2 inh 7.83
O=C(Nc1cccc(-c2nnco2)c1)c1ccc([N+](=O)[O-])cc1	none (no result: HIV TAR-Tat)
Cc1ccc(CSc2nccn(-c3cc(C)cc(C)c3)c2=O)cc1	none (no result: CDC25B CDK2 inh)
O=C(c1ccc(N2CCCS2(=O)=O)cc1)N1CCN(c2ncccn2)CC1	none (no result: CDC25B CDK2 inh)
COc1ccc(C2CC(=O)N3CN(C4CCCCC4)CSC3=C2C#N)c(OC)c1 (centres undefined)	none
CCOc1cc(C2CC(=O)N3CN(C4CCCCC4)CSC3=C2C#N)ccc1O (centres undefined)	CDC25B CDK2 inh 3.4
CCCc1nn2c(=O)cc(COc3cccc(OC)c3)nc2s1	none
COc1cc2nc(Nc3ccc(C)c(Cl)c3)nc(N)c2cc1OC	none
Cc1cc(C)cc(Nc2nc(C)cc(=O)[nH]2)c1	none
c1csc(-c2nn3cnnc3s2)c1	none
O=C(NC1CCSC1=O)c1ccc(-c2ccccc2)cc1 (centres undefined)	none
Oc1ccc(CN2CCCCC2)c2cccnc12	CDC25B CDK2 inh 14
COc1ccccc1C1CC(=O)N2CN(Cc3ccco3)CSC2=C1C#N (centres undefined)	none
O=C(C1CCN(S(=O)(=O)c2cccc3nonc23)CC1)N1CCCc2ccccc21	none (no result: HIV TAR-Tat)
COc1ccc(Nc2cc(N3CCOCC3)c3noc4c3c2C(=O)c2ccccc2-4)cc1	none
CS(=O)(=O)Nc1nc2ccc(NC(=O)Cc3cccs3)cc2s1	HIV TAR-Tat 16.1 (no result: CDC25B CDK2 inh)
COc1ccc(-c2cc3nc(C)cc(NCc4cccnc4)n3n2)cc1OC	HIV TAR-Tat 5.1
N#CC1=C2SCN(c3cccc(Cl)c3)CN2C(=O)CC1c1ccccc1 (centres undefined)	CDC25B CDK2 inh 9.2
N#Cc1nc(/C=C/c2ccc(F)cc2)oc1N1CCN(Cc2ccccc2)CC1	none
O=C(Cn1c(=O)n(Cc2ccco2)c(=O)c2oc3ccccc3c21)Nc1cccc(Cl)c1	none (no result: CDC25B CDK2 inh)
COc1ccc(C2CC(=O)N3CN(CCC(C)C)CSC3=C2C#N)cc1 (centres undefined)	none
CCn1cc2c(n1)-c1c(oc(C(=O)NCCN(C)C3CCCCC3)c1C)CC2	none (no result: CDC25B CDK2 inh)
Cc1cccc(-c2nnn3c2nc(NCc2ccco2)c2ccccc23)c1	HIV TAR-Tat 7.8
O=C(c1cnn2cc(Br)cnc12)N1CCCC1c1ccccc1F (centres undefined)	none
Cc1nn(S(=O)(=O)c2cccs2)c(C)c1S(=O)(=O)N1CCOCC1	none (no result: CDC25B CDK2 inh)
OCC1O[C@H](O)C(Cl)C(O)C1O (some centres undefined)	none (no result: HIV TAR-Tat)
COc1ccc(-c2nc3c(c(=O)[nH]2)Cc2cc(Br)cc(OC)c2O3)cc1OC	HIV TAR-Tat 12.7
COc1cc(C2CC(=O)N3CN(C4CCCCC4)CSC3=C2C#N)ccc1O (centres undefined)	CDC25B CDK2 inh 3.8
CC1CCCCN1CCN1C(=O)c2ccc(-c3ccco3)n2CC1(C)C(=O)NC1CCCCC1 (centres undefined)	none (no result: CDC25B CDK2 inh)
Cc1ccc(CN2CCSc3ccc(C(=O)O)cc32)cc1	none
COc1ccc(Br)c(C(=O)/C(C#N)=N/Nc2ccc(F)cc2)c1	none (no result: HIV TAR-Tat)
O=C(Nc1ccc2nc3c4ccccc4c4ccccc4c3nc2c1)N(CCO)c1ccccc1	none (no result: HIV TAR-Tat)
N#CC1=C2SCN(c3ccc(F)cc3)CN2C(=O)CC1c1cccc(F)c1 (centres undefined)	CDC25B CDK2 inh 6.44
Cc1ccc(-c2nc(CNC(=O)NC(C)C)c(C)o2)cc1	none (no result: CDC25B CDK2 inh)
O=C1CCCC2=C1C(c1cccs1)N(Cc1ccccc1F)c1ccccc1N2 (centres undefined)	none (no result: CDC25B CDK2 inh)
O=c1c(-c2ccc(O)cc2)coc2cc(O)cc(O)c12	none
O=C(CSc1nc2ccccc2c(=O)[nH]1)N1CCc2ccccc21	HIV TAR-Tat 14 (no result: CDC25B CDK2 inh)
N#Cc1cc([N+](=O)[O-])ccc1Sc1ccc(Cl)cc1	none (no result: HIV TAR-Tat)
CC(C)OC(=O)C(C(=O)C(F)(F)F)c1cc(NS(=O)(=O)c2ccc(Br)cc2)c2ccccc2c1O (centres undefined)	CDC25B CDK2 inh 18.7 (no result: HIV TAR-Tat)
COCCNC(=O)Nc1ccc2nc3c4ccccc4c4ccccc4c3nc2c1	CDC25B CDK2 inh 20 (no result: HIV TAR-Tat)
Cc1ccc(C)n1-c1cc(C(=O)O)ccc1Cl	none (no result: HIV TAR-Tat)
N#CC1=C2SCN(c3ccccc3)CN2C(=O)CC1c1ccc(Br)cc1 (centres undefined)	CDC25B CDK2 inh 3.95
Cc1ccc(Cl)c2c1NC(=O)C2(O)CC(=O)c1ccc(F)cc1 (centres undefined)	none
Cc1ccc2c(c1)-c1cc(C)nn1C(c1cccc(O)c1O)N2 (centres undefined)	HIV TAR-Tat 19
Cc1cccc(C2C(C#N)=C3N=C(N)c4ccccc4N3C3=C2C(=O)CCC3)c1 (centres undefined)	none
Cc1cc(C)cc(NC(=O)C(C)CS(=O)(=O)c2ccc3c(c2)NC(=O)C(C)S3)c1 (centres undefined)	none (no result: CDC25B CDK2 inh)
O=C(C1CCCN(S(=O)(=O)N2CCCCC2)C1)N1CCN(c2ccccc2)CC1 (centres undefined)	HIV TAR-Tat 14.7 (no result: CDC25B CDK2 inh)
O=C(O)CNc1cc(N2CCCCC2)c2noc3c2c1C(=O)c1ccccc1-3	CDC25B CDK2 inh 4.4
Cc1cc(-c2ccc(=O)[nH]n2)cc(S(=O)(=O)N2CCN(c3ccccc3)CC2)c1C	none (no result: CDC25B CDK2 inh)
O=C(Nc1ncc(Cc2ccc(F)cc2)s1)C1=Cc2cc(Cl)ccc2OC=C1	none
COc1cccc(C2CC(=O)N3CN(c4ccc(OC)c(OC)c4)CSC3=C2C#N)c1 (centres undefined)	CDC25B CDK2 inh 7.5
CC(C)Nc1cc(N2CCN(C(=O)c3ccco3)CC2)c2noc3c2c1C(=O)c1ccccc1-3	HIV TAR-Tat 5.57
Cc1ccc(C)n1-c1ccc(Cl)cc1C(=O)O	HIV TAR-Tat 14
Cc1cccc(N2CSC3=C(C#N)C(c4ccc(F)cc4)CC(=O)N3C2)c1 (centres undefined)	CDC25B CDK2 inh 4.1
CCCC(=O)n1nc(-c2ccco2)nc1NCc1cccs1	none
CCOC(=O)c1c(NC(=O)c2nn(-c3ccc(OCC)cc3)ccc2=O)sc(C)c1C	none
CCc1ccc(N2CSC3=C(C#N)C(c4cccc(F)c4)CC(=O)N3C2)cc1 (centres undefined)	CDC25B CDK2 inh 5.18
Oc1c(CN2CCOCC2)ccc2cccnc12	none
CCCc1cc(C(=O)NC(C)C)no1	none
O=C(NC1CC1)c1ccc(NC(=O)c2nsc3ccccc23)cc1	none
Cc1ccc(C(=O)N2N=C(C3CCCCC3)CC2(O)C(F)(F)F)o1 (centres undefined)	none (no result: HIV TAR-Tat)
COc1ccccc1OCC(=O)Nc1nnc2n1CCCS2	none (no result: CDC25B CDK2 inh)
C=CCSc1nc2ccccc2n1C(=O)CCCN1C(=O)c2cccc3cccc(c23)C1=O	none (no result: HIV TAR-Tat)
CN1/C(=C\c2cc[n+](C)cc2)Sc2ccccc21	HIV TAR-Tat 7.5
Cn1c(=O)sc2cc(NC(=O)Cn3c(=O)oc4ccccc43)ccc21	CDC25B CDK2 inh 7.5
CC(=O)N1c2ccccc2C(=O)C1N1CCN(c2ncccn2)CC1 (centres undefined)	none (no result: CDC25B CDK2 inh)
CCCOc1ccc(C2C3=C(CC(C)(C)CC3=O)NC3=C2C(=O)CC(C)(C)C3)cc1	CDC25B CDK2 inh 16.1
